Screens: PubChem BioAssay, National Center for Advancing Translational Sciences (NCATS)
SNCA expr inh: Primary qHTS assay for inhibitors of alpha-synuclein gene (SNCA) expression; actives 0.17% (n = 140,000); Potency, µM (top dose mostly 57.2 µM), inactives show at the top dose activity change, negative = inhibition, actives largely listed as inhibitors; HEK-293 SNCA-luciferase knock-in, luminescence, 24 h;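 also: plate controls were DMSO cells for no effect and cell-free wells for full effect; nearly all actives have a fitted effect of over 45% in size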
HEK293 tox: Cytotoxic Profiling in HEK 293 Cell Line of Diverse Libraries Using Quantitative High-Throughput Screening | HEK 293 viability, ATP luminescence (CellTiter-Glo), 48-72 h | Potency, µM (doses to about 115 µM), for the others: at the top dose activity change, negative = cytotoxicity, most hits filed as inhibitors | actives 6.6% (n = 94,000); also: % is scaled to controls: 0 for no effect and ±100 for the full control effect; nearly all actives have a fitted effect of over 60% in size
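qHTS cytotoxicity; HEK 293, 250 cells/well; compound pinned; 48 or 72 hr, 37 degree Celsius, 5% CO2, 95% humidity; CellTiter-Glo, 10 min RT; luminescence (ATP).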
3T3 cytotox: Cytotoxic Profiling in NIH 3T3 Cell Line of Diverse Libraries Using Quantitative High-Throughput Screening | Potency, µM (doses to about 96.7 µM), for the others: at the highest dose activity change, negative = cytotoxicity, hits mostly inhibitors | AID 1345082, 2018 | actives 4.3% (n = 94,000) | NIH 3T3 viability, CellTiter-Glo ATP luminescence, 48-72 h; also: % is scaled to controls: 0 for no effect and ±100 for the full control effect; nearly all actives have a fitted effect of over 55% in size
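Cytotoxicity is measured as loss of cellular ATP: NIH 3T3 cells (400/well) are exposed to compound for 48 or 72 hr at 37 °C, then CellTiter-Glo luminescence is imaged after 10 min at room temperature.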
FLuc inh-1: Firefly luciferase inhibition profiling of diverse chemical library using quantitative high-throughput screening; Luciferin 4-monooxygenase (Photinus pyralis), P08659; purified P. pyralis luciferase, luminescence, biochemical; Potency, µM (top dose mostly 115 µM), usual class: inhibitors; actives 2.5% (n = 76,000); also: % is scaled to controls: 0 for no effect and ±100 for the full control effect; nearly all actives have a fitted effect of over 65% in size
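Biochemical qHTS: compound (6-point titration) added to 10uM D-luciferin plus 10uM ATP in Tris acetate pH 7.5 buffer with Mg, Tween-20 and BSA, then purified enzyme at 10nM; light output imaged.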
hNpr1 antagonist: Natriuretic polypeptide receptor (hNpr1) antagonism - Primary qHTS | HEK293 hNpr1 GloSensor cGMP, ANP-stimulated luminescence | AID 1347048, 2019 | Atrial natriuretic peptide receptor 1 (Homo sapiens), P16066 | actives 1.6% (n = 76,000) | Potency, µM (top dose mostly 46.3 µM), for the others: at the highest dose activity change, negative = inhibition, usual class: inhibitors; calls by dose curve; also: % is scaled to controls: 0 for no effect and ±100 for the full control effect; nearly all actives have a fitted effect of over 60% in size
Target sequence (P16066 whole entry, looked up): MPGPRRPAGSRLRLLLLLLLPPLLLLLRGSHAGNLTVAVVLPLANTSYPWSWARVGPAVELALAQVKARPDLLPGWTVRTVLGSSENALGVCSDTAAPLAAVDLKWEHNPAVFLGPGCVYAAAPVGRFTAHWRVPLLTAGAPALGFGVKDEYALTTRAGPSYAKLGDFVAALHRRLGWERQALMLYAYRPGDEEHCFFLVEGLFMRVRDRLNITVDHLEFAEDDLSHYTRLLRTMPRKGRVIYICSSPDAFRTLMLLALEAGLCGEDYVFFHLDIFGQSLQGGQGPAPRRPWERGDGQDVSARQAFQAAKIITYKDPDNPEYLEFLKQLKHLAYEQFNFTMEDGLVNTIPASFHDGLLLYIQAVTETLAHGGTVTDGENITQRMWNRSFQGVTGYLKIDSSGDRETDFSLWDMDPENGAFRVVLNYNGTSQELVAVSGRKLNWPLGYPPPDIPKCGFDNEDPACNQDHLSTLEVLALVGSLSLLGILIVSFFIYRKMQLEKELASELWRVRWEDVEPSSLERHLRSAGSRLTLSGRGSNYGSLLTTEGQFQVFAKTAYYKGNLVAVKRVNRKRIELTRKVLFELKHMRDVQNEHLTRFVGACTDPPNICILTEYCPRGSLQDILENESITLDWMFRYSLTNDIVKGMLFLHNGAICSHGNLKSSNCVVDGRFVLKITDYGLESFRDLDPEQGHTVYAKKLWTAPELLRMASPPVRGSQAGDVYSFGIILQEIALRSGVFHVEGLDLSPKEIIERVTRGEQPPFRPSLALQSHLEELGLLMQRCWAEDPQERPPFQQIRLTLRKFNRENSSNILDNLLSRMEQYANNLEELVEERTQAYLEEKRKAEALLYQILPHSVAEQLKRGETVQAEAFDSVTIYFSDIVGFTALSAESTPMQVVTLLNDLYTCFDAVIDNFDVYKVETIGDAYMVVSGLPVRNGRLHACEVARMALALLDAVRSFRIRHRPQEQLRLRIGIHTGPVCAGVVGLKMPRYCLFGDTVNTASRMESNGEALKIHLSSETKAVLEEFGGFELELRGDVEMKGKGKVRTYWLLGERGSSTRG
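Compound pre-incubated 30 min at room temperature on GloSensor-loaded HEK293 cells stably carrying hNpr1 and the pGS-40F cGMP biosensor. Stimulation uses hNppA at 0.1 nM final; luminescence is taken at baseline and 20 min post-agonist.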
SNCA viab count: GF-AFC viability counterscreen for inhibitors of alpha-synuclein gene (SNCA) expression; actives 0.12% (n = 150,000); HEK-293-SNCA-luc viability, GF-AFC fluorescence, 24 h; Potency, µM (series often up to 57.1 µM), for inactives: at the top dose activity change, negative = cytotoxicity, usual class: cytotoxic;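 also: 0% = DMSO-treated cells and -100% = medium-only wells without cells; nearly all actives have a fitted effect of over 30% in size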
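HEK-293-SNCA-luc cells (1500/well) plated 24 h, then exposed 24 h to a dilution series; GF-AFC added 30 min at 37C, fluorescence 405/540 nm; normalised to medium-only and DMSO wells, Hill fit.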
FLuc SDR no ATP: Firefly luciferase (FLuc-C-HiBiT) SDR gain of signal screen - without ATP; shares compounds with FLuc inh-1; Purified FLuc-C-HiBiT, Nano-Glo HiBiT luminescence, no ATP; Potency, µM (titrated, usually from 32.7 µM), inactives show at the highest dose activation (signal gain), most hits filed as activators; actives 7.8% (n = 1,300); AID 1963318, 2024; also: nearly all actives have a fitted effect of over 55% in size
FLuc SDR ATP: Firefly luciferase (FLuc-C-HiBiT) SDR gain of signal screen - plus ATP. shares compounds with FLuc inh-1. purified FLuc-C-HiBiT + ATP, HiBiT complementation luminescence. Potency, µM (doses to about 32.7 µM), for the others: at the highest dose activation (gain of signal), most hits filed as activators. actives 8.7% (n = 1,300). AID 1963319, 2024;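 also: signal reports ligand binding via conformational change of the enzyme rather than luciferase catalysis; % of control where 0% means no effect; nearly all actives have a fitted effect of over 55% in size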
FLuc inh-2: Firefly luciferase (FLuc-C-HiBiT) enzymatic inhibition screen - Functional assay. AID 1963320, 2024. Potency, µM (series often up to 32.7 µM), for inactives: top-dose activity change, negative = inhibition, actives largely listed as inhibitors. actives 42% (n = 1,300). shares compounds with FLuc inh-1. purified FLuc-C-HiBiT enzyme, luciferin luminescence; also: % is scaled to controls: 0 for no effect and ±100 for the full control effect; nearly all actives have a fitted effect of over 70% in size
Numbers without * were called inactive; i = inactive; u = inconclusive; x = not tested or not shown; [ ] = remark or other dose. This is a sample that favours compounds with a hit; in the whole collection about 7.4% have one here. Unless noted, calls follow the shape of the dose curve; as a rule, active = well fitted curve in the direction sought with a large enough effect; inconclusive = small, poorly fitted or top-dose-only effect, or another doubt; inactive = no such curve, though single readings can be large; an effect the other way counts as inactive or inconclusive. Potency is read from the fitted curve at half-maximal effect.

SMILES	SNCA expr inh	HEK293 tox	3T3 cytotox	FLuc inh-1	hNpr1 antagonist	SNCA viab count	FLuc SDR no ATP	FLuc SDR ATP	FLuc inh-2
CC(C)CCNC(=O)c1ccc2c(c1)nc1n2CCCCC1	-82%	x	x	x	x	12%	u	u	9.9µM*
COCCN1CCNc2cc(-c3cccc(N(C)C)c3)ncc2C1	x	x	x	x	x	x	31%[49.3 µM]	u	16µM*
COc1ccc(-c2noc(Nc3ccc4c(c3)OCCO4)n2)cc1	48%	-4%	1%	0.89µM*	u	2%	u	u	1.6µM*
Cc1ccc(NC(=O)Nc2ccc(C)n(CC(=O)NCCC(C)C)c2=O)cc1	1%	28µM*	35µM*	0.56µM*	u	-3%	u	u	1.1µM*
COc1ccc(Br)cc1C(=O)Nc1ccc2oc(-c3cccnc3)nc2c1	33%	x	x	x	x	2%	x	x	x
O=C(NC1CCCN(c2cc(-c3ccccc3)[nH]n2)C1)c1ccc(F)cc1Cl (stereo not given)	70%	u	u	u	-19%	-10%	x	x	x
CN(C)c1cccc(C(=O)NC2CCN(c3cc(-c4ccccc4)[nH]n3)C2)c1 (stereo not given)	174%	u	u	7.1µM*	-26%	-18%	13%	7.9µM*	7µM*
O=C(C1CCN(Cc2ccco2)CC1)N1CCC2(CCCNC2=O)C1 (stereo not given)	10%	-5%	i	i	3%	3%	x	x	x
COc1ccc(-c2cc(N3CCCC(NC(=O)c4ccc5ncccc5c4)C3)n[nH]2)cc1 (stereo not given)	28%	u	u	3.2µM*	-22%	u	11%	6%	3.9µM*
COc1ccc(NC(=O)N2CCc3c(C(=O)NCCN4CCCCCC4)cccc32)cc1	u	u	-23%	1.6µM*	10µM*	-25%	u	0.79µM*	0.56µM*
Cc1nnc(N2CCC(CO)(CN3CCCC3)CC2)c2ccccc12	27%	-22%	-1%	i	-1%	-5%	x	x	x
Cc1ccc(NC(=O)N2CCCOCCNC(=O)[C@@H]3CCCC[C@@H]32)cc1C	7%	i	i	i	3%	0%	x	x	x
O=C(Cc1ccccc1)N1C[C@@H](CO)[C@@H]2Oc3c(F)cccc3[C@@H]21	x	u	-31%	x	x	x	x	x	x
CSCCNC(=O)C1CCCN1c1nc2ncccc2o1 (stereo not given)	-5%[87.6 µM]	3%[172 µM]	-15%[138 µM]	i	16%[70.6 µM]	6%[87.6 µM]	x	x	x
O=C(Nc1ccc(Cl)cc1)C1CCN(C(=O)c2ncn3c2COC(c2ccccc2)C3)CC1 (stereo not given)	61%	6%	i	1.8µM*	u	3%	14%	1.1µM*	1.8µM*
Cc1ccc(-c2cc3c(=O)n(CCNC(=O)Cc4ccsc4)ccn3n2)c(C)c1	65%	u	u	8.9µM*	0%	-3%	u	u	6.2µM*
COc1ccc(NC(=O)Nc2cccc(-c3ccc(N4CCCCC4)nn3)c2)c(OC)c1	-58%	u	-18%	0.32µM*	7.9µM*	-8%	u	u	0.99µM*
c1ccc(-n2ncc3c(N4CCCCC4)ncnc32)cc1	x	x	x	x	x	x	3.5µM*	u	0.88µM*
CCCc1ccc2oc(C(=O)NCCc3nncn3CC)c(C)c2c1	122%	u	u	3.5µM*	-16%	-10%	13%	15%	u
COc1ccccc1Nc1ccnc(N2CCC(NC(=O)C3CC3)CC2)n1	-3%	-22%	-28%	x	x	9%	x	x	x
COc1cccc(NC(=O)Cn2c(-c3ccc(F)cc3)nc(C)c(CCO)c2=O)c1	5%	u	0%	i	1%	-11%	x	x	x
CC(C)n1cnnc1-c1nn(C)c2c1CN(C(=O)c1ccc(F)cc1)CC2	-19%	i	u	x	x	0%	x	x	x
COCC(=O)N1CCc2nc(C)nc(-c3ccc(OC)cc3)c2C1	24%[87.6 µM]	-23%[172 µM]	-29%[138 µM]	i	2%[70.6 µM]	15%[87.6 µM]	10%[49.3 µM]	8%[49.3 µM]	-5%[49.3 µM]
CC(=O)Nc1ccc2c(c1)nc1n2[C@@H](CNC(=O)c2ccccc2)COC1	-21%[87.6 µM]	i	3%[138 µM]	i	0%[70.6 µM]	-16%[87.6 µM]	x	x	x
Cc1cccc(OCCn2nnc3sc4c(c3c2=O)CCCC4)c1	135%	x	x	x	x	7%	7%	5%	u
CC(=O)Nc1ccc(S(=O)(=O)N[C@H]2CO[C@H]3[C@@H]2OC[C@H]3OC(=O)Nc2ccc(C(C)=O)cc2)cc1	14%	i	-22%	i	-6%	1%	x	x	x
Cc1ccccc1CC(=O)N1CCC2(CCC(=O)N(Cc3ccccc3)C2)CC1	2%	-9%	u	i	3%	-7%	x	x	x
COCCOCC(=O)NCC12CCCC=C1NC(=O)CC2 (stereo not given)	1%	i	-1%	i	10%	14%	x	x	x
